Results from PubChem BioAssay AID651820 (National Center for Advancing Translational Sciences (NCATS), 2012).
In all, about 340,000 compounds went through this assay and about 12,000 (3.5%) were called active. About 18% were inconclusive and are not listed. The sample holds actives, similar compounds and a random draw of the others, so the mix is not that of the screen. Values without a mark were called inactive. The call rests on the fitted dose curve; in most records, active means well fitted inhibition curve with a large enough effect; inconclusive means small, poorly fitted or top-dose-only effect, or another doubt; inactive means no such curve, though single readings can be large or run the other way.

assay: qHTS Assay for Inhibitors of Hepatitis C Virus (HCV); details: Huh7.5.1 HCVcc-Cre infection, luciferase reporter, 44 h; series mostly up to 41.8 µM; activity change, negative = inhibition: at the top concentration
Outline: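 Reporter virus HCVcc-Cre (~0.5 moi) infects cells exposed to compound; seeding density 1,000 cells/well with 4 h settling beforehand. Luminescence, 15 sec read, taken 44 h post-infection following a 15 min RT substrate incubation.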
On the % scale 0 is the no-effect control and ±100 the full control effect; potency means the concentration at half of the fitted maximal effect.

Row | SMILES | Potency | activity change, negative = inhibition [%]
1 | COc1cccc(Nc2nc(N)c([N+](=O)[O-])c(NCc3ccco3)n2)c1 | 10 µM (active) | 
2 | COc1ccc(S(=O)(=O)N2CCOC2CNC(=O)C(=O)NCc2ccncc2)cc1C (centres undefined) |  | -10.5
3 | CCN(CC)c1ccc(C(=O)N/N=C/c2ccc(N3CCOCC3)cc2)cc1 |  | 1.15
4 | O=C(COC(=O)c1c(Cl)cccc1Cl)Nc1cccc(S(=O)(=O)NC2=NCCCCC2)c1 |  | -2.28
5 | O=C(Nc1ccon1)c1sc2ccccc2c1Cl |  | -6.93
6 | Nc1nc(Nc2ccccc2)nc(NCCO)c1[N+](=O)[O-] |  | -14.4
7 | COC(C[C@@H]1O[C@@H]1C(=O)[C@H](C)OCc1ccccc1)OC |  | 18.8
8 | COc1ccccc1CNC(=O)COC(=O)CNS(=O)(=O)c1ccc(NC(C)=O)cc1 |  | 3.91
9 | O=C(CCl)N(Cc1cccc([N+](=O)[O-])c1)c1cccc(Cl)c1 | 3.98 µM (active) | 
10 | O=C(Nc1cc(Cl)ccc1N1CCOCC1)c1ccc(N2CCCC2=O)cc1 | 35.5 µM (active) | 
11 | CN(C)C1=NC[C@H](Cc2ccccc2)N1CCc1ccc(F)cc1 |  | 9.99
12 | COc1ccc(N2CCN(C(=O)CNC(=O)c3ccc(Br)o3)CC2)cc1 |  | 12.5
13 | COc1cc(/C=N/NC(=O)c2cc(-c3ccccc3C)nc3ccccc23)cc(OC)c1O |  | -9.28
14 | O=[N+]([O-])c1ncc(Br)cc1Nc1ccccc1 |  | 11.3
15 | COc1ccc(OCC(=O)Nc2ccc(N3CCC(C)CC3)cc2)cc1 |  | -12.1
16 | Cc1ccc(S(=O)(=O)NCCC(=O)NC2CCN(Cc3ccccc3)CC2)cc1 |  | -7.73
17 | COc1ccc(-c2c(C#Cc3ccccc3)c3ccccc3n2C)cc1 |  | -1.44
18 | CS(=O)(=O)N(CC(O)Cn1c2ccccc2c2ccccc21)c1cccc2ccccc12 (centres undefined) | 11.2 µM (active) | 
19 | O=C(Nc1ccccc1)N1CCC(C(=O)N2CCN(Cc3ccccc3)CC2)CC1 |  | 8.63
20 | COc1cccc(N2CCN(C(=O)C3CCCN(S(=O)(=O)c4cnc[nH]4)C3)CC2)c1 (centres undefined) |  | 4.7
21 | CCOc1ccc(C(CCc2ccccc2)NC(=O)c2ccc(OC)c(OC)c2)cc1OCC (centres undefined) | 10 µM (active) | 
22 | O=C1COc2ccc(C(=O)COC(=O)c3ccccc3Cl)cc2N1 |  | 13.4
23 | Cc1onc(NC(=O)c2ccc([N+](=O)[O-])o2)c1Br |  | 12.3
24 | O=C(CN1CCc2cc3c(cc2C1)OCCCO3)Nc1ccccc1 | 11.2 µM (active) | 
25 | C/C(=N/OC(=O)c1c(-c2c(F)cccc2Cl)noc1C)c1cnccn1 |  | 0.663

Row | SMILES | Potency | activity change, negative = inhibition [%]
26 | Cc1c(Cl)cnc(NC(=O)COC(=O)C2CCCC2)c1Cl |  | -26.3
27 | Cc1cn(COC/C=C/c2ccccc2)c(=O)[nH]c1=O |  | 12.5
28 | COc1ccc(NC(=O)CN(C)C(=O)c2cc(-c3ccc(C)o3)nc3ccccc23)cc1 |  | -21.8
29 | CCN(C[C@H]1N[C@@](CC)(C(=O)OC)[C@H]2C(=O)N(Cc3ccccc3)C(=O)[C@@H]12)S(=O)(=O)c1ccccc1 |  | -2.21
30 | CC(=O)N1CCc2c(sc(NC(=O)CCS(=O)(=O)c3ccc(C)cc3)c2C(N)=O)C1 |  | 11.6
31 | CCOc1ccc(C(O)Cn2c(=N)n(CCN3CCCCC3)c3ccccc32)cc1 (centres undefined) | 10 µM (active) | 
32 | Cc1n[nH]c(=O)c2c(NC(=O)COC(=O)c3ncc(Cl)c(Cl)c3Cl)oc(C)c12 |  | 10.5
33 | Cc1nn(C)cc1/C=C1\CCC/C(=C\c2cn(C)nc2C)C1=O | 10 µM (active) | 
34 | Cc1nn(C(C)C(=O)N2CCOCC2)c(=O)c2nn(-c3ccccc3)c(C)c12 (centres undefined) |  | -2.95
35 | CCCc1cc(=O)[nH]c(SCC(=O)Nc2ccc(S(=O)(=O)N3CCCC3)cc2)n1 |  | -9.93
36 | COc1ccc(NC(=O)c2cnc(NS(=O)(=O)c3ccccc3)nc2)cc1 |  | 19.5
37 | CCCCNC(=O)N(O)C1N(/N=C/c2ccc(N(C)C)cc2)C(=S)SC1(C)C (centres undefined) |  | 13.8
38 | COc1cc(-n2c(=S)[nH]c3ccc(C)cc3c2=O)c(Cl)cc1Cl | 10 µM (active) | 
39 | CC(C)CN(C(=O)COC(=O)c1ccc(Cl)c(N)c1)c1c(N)n(Cc2ccccc2)c(=O)[nH]c1=O |  | -7.76
40 | Cc1cnc(NC(=O)CSc2c(Cl)cccc2Cl)s1 |  | 6.41
41 | CC1(C)C(=O)CCC2(C)C1=CCC1C2C(=O)CC2(C)C1CCC2(O)C(=O)CO (centres undefined) |  | 9.92
42 | CCN(Cc1cc2cc(C)ccc2[nH]c1=O)S(=O)(=O)c1ccccc1 | 11.2 µM (active) | 
43 | CCOC(=O)CSc1nnc(-c2ccco2)n1C |  | -6.89
44 | O=C1c2ccccc2[C@@H]2C[C@@H](O)[C@H](Nc3ccccc3Cl)CCN12 |  | -5.58
45 | COc1ccc(OC)c(CNC(=O)Cn2nc(C)c3c(C)n(-c4ccc(C)cc4)nc3c2=O)c1 | 3.98 µM (active) | 
46 | C[C@H](CO)N1C[C@H](C)[C@@H](CN(C)C(=O)Nc2ccc3c(c2)OCO3)Oc2c(cccc2N(C)C)C1=O |  | 4.83
47 | CC(CC(=O)O)CC(=O)NNC(=O)c1cccc(Br)c1 (centres undefined) |  | 7.99
48 | O=C1c2ccccc2S(=O)(=O)N1CC(O)Cn1c2ccccc2c2ccccc21 (centres undefined) |  | 12.3
49 | O=C(c1cc(COc2ccc(F)c(F)c2)on1)N1CCOCC1 |  | 0.0465
